Molecules are shown by their SMILES. The panel holds about 83,000 compounds, 20% with a hit somewhere; the sample as a whole holds those more often.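 Interpretation: 100, growth as untreated; towards 0, rising growth inhibition; 0, no net growth; 0 to -100, cell death. Compounds scoring below 10 were considered active.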 Values without a mark were called inactive. Active and inactive are the calls of the source.

Some test systems named below: DU-145 prostate; K-562 leukemia; MALME-3M melanoma; MDA-MB-231 breast; RXF 393 renal; SF-268 CNS; SF-295 CNS; SF-539 CNS; UACC-257 melanoma; M14 melanoma.
Common to all, as to assay: NCI-60 one-dose screen, 48 h (100 = growth as untreated, 0 = no growth, -100 = all killed)
Common to all, as to settings: 10 µM unless noted

On to `COc1ccc(NC(=O)Cn2c(/C=C/c3cccc(Br)c3)nc3ccccc3c2=O)cc1`, for which the growth in the assay with DU-145 prostate is 79.1%; in the assay with K-562 leukemia it was 86.3%; with MALME-3M melanoma it was 48.7%; in the assay with MDA-MB-231 breast, -38.4% (active); in the assay on RXF 393 renal, -16.3% (active); in the assay with SF-268 CNS, 65.2%. Further, the growth with SF-295 CNS is 48.9%; with SF-539 CNS, -23.4% (active); in the assay on UACC-257 melanoma, 71.1%; in the assay with M14 melanoma it was 50.2%.

Consider `COc1ccc(Nc2nnc(-c3c[nH]c4ccccc34)o2)cc1`, for which the growth in the assay on DU-145 prostate is 95.8%; in the assay on K-562 leukemia it was 68.1%; in the assay with MALME-3M melanoma, 79.5%; in the assay on MDA-MB-231 breast, 64.7%; with RXF 393 renal it was 104%; with SF-268 CNS, 71.9%. In addition, the growth in the assay with SF-295 CNS is 98%; in the assay on SF-539 CNS, 69.7%; in the assay on UACC-257 melanoma it was 95.9%; with M14 melanoma, 97.7%.

For the molecule `CC(C)(C)OC(=O)N1CCC2(CC1)Oc1ccccc1[C@H]1CC(c3ccc(Br)cc3)=NN12`, the growth in the assay with DU-145 prostate is 93.1%; in the assay on K-562 leukemia, 36.1%; with MALME-3M melanoma it was 90%; with MDA-MB-231 breast, 63%; in the assay with RXF 393 renal, 86.2%; in the assay on SF-268 CNS it was 55.9%. The growth in the assay on SF-295 CNS is 52.5%; with SF-539 CNS, 88.8%; in the assay on UACC-257 melanoma it was 99.3%; in the assay on M14 melanoma it was 87.3%.

As for `COc1ccc(-n2c(NC(=O)N3CCN(C)CC3)c(C#N)c3ccccc32)cc1`, the growth is 41.2% in the assay on DU-145 prostate; 58.6% with K-562 leukemia; 38.5% in the assay with MALME-3M melanoma; 29.6% with MDA-MB-231 breast; -9.29% (active) in the assay on RXF 393 renal; 29.1% in the assay with SF-268 CNS. The growth with SF-295 CNS was 47.1%; in the assay on SF-539 CNS it was 14.3%; in the assay with UACC-257 melanoma, 60.3%; with M14 melanoma, 54.4%.

Turning to `O=C(Cc1c(-c2ccccc2[N+](=O)[O-])n(-c2ncnc3c2c(-c2ccccc2)c(-c2ccccc2)n3Cc2ccccc2)[nH]c1=O)c1ccc(Cl)c(Cl)c1`, the growth with DU-145 prostate was 32.2%; with K-562 leukemia it was 12%; in the assay on MALME-3M melanoma, -12.6% (active); with MDA-MB-231 breast it was 33.5%; with RXF 393 renal it was 31.7%; with SF-268 CNS, 30.9%. Besides, the growth was 3.25% (active) in the assay with SF-295 CNS, 38.2% in the assay on SF-539 CNS, 11.5% with UACC-257 melanoma and 14.6% with M14 melanoma.

Turning to `COc1cc(CNC(=O)C[C@H](C)CCC=C(C)C)ccc1OCc1cn(-c2ccccc2Cl)nn1`, the growth in the assay with DU-145 prostate is 90.1%; in the assay on K-562 leukemia it was 44.6%; in the assay with MALME-3M melanoma, 68.2%; in the assay with MDA-MB-231 breast, 72.6%; in the assay on RXF 393 renal, 72.6%; in the assay with SF-268 CNS, 82.4%. For the same molecule, the growth in the assay with SF-295 CNS is 56.4%; in the assay on SF-539 CNS, 75.2%; in the assay with UACC-257 melanoma it was 60.3%; in the assay with M14 melanoma, 55.9%.

On to `O=C(NNC(=O)c1ccc(OCc2nc3ccc(Cl)cc3[nH]2)cc1)Nc1ccc(Cl)c(C(F)(F)F)c1`, for which the growth was 65.7% in the assay with DU-145 prostate; 39.1% in the assay on K-562 leukemia; 45.7% in the assay on MALME-3M melanoma; 17.4% in the assay on MDA-MB-231 breast; 67.3% with RXF 393 renal; 78.2% in the assay on SF-268 CNS. Also, the growth is 84.9% in the assay with SF-295 CNS, 39.3% in the assay on SF-539 CNS, 73% in the assay on UACC-257 melanoma and 79.2% with M14 melanoma.

`COc1cc(/C=C/C(=O)c2cnn(-c3cc(=O)[nH]c4ccc(Br)cc34)c2C)cc(OC)c1OC`: the growth is -83.4% (active) in the assay with DU-145 prostate; -0.439% (active) in the assay on K-562 leukemia; -42.4% (active) in the assay on MALME-3M melanoma; -34.3% (active) with MDA-MB-231 breast; -76.2% (active) in the assay with RXF 393 renal; -16.4% (active) with SF-268 CNS. Also, the growth is -61.8% (active) with SF-295 CNS, -78.8% (active) in the assay on SF-539 CNS, -30.3% (active) with UACC-257 melanoma and -49.8% (active) in the assay on M14 melanoma.

Turning to `Nc1nnc(-c2cncc(Br)c2)c(-c2c[nH]c3ccc(Cl)cc23)n1`, the growth with DU-145 prostate is 99.4%; in the assay on K-562 leukemia it was 30.5%; in the assay on MALME-3M melanoma, 99.3%; in the assay on MDA-MB-231 breast it was 74.7%; in the assay with RXF 393 renal it was 63.5%; with SF-268 CNS, 88.6%. In addition, the growth was 92.4% in the assay on SF-295 CNS, 72.5% in the assay on SF-539 CNS, 108% with UACC-257 melanoma and 86.4% in the assay on M14 melanoma.

On to `O=C(N=Nc1c(O)[nH]c2ccc(Br)cc12)c1ccc2nc(-c3ccc(Cl)cc3)[nH]c2c1`, for which the growth is -4.97% (active) in the assay with DU-145 prostate; 10% with K-562 leukemia; -34.7% (active) with MALME-3M melanoma; -89.5% (active) with MDA-MB-231 breast; -42.3% (active) with RXF 393 renal; -16.2% (active) in the assay on SF-268 CNS. Besides, the growth with SF-295 CNS is -62.8% (active); in the assay on SF-539 CNS, -100% (active); in the assay with UACC-257 melanoma, 46%; with M14 melanoma it was -3.86% (active).

With `COc1ccc(N=Nc2c(N)nn3c(-c4ccc5c(c4)C=S=C5)ccnc23)cc1`, the growth with DU-145 prostate is 35.4%; in the assay with K-562 leukemia, 15.4%; in the assay on MALME-3M melanoma, 43.9%; in the assay with MDA-MB-231 breast, 25%; in the assay on RXF 393 renal it was 12.2%; in the assay on SF-268 CNS, 67.7%. Moreover, the growth is 33.8% in the assay with SF-295 CNS, 22.6% with SF-539 CNS, 85.3% with UACC-257 melanoma and 58.9% with M14 melanoma.

As for `COc1nc(N)ncc1-c1ccc2ncnc(N3CCc4cc(F)c(Cl)cc43)c2c1`, the growth with DU-145 prostate was 30.6%; in the assay with K-562 leukemia it was 31.6%; with MALME-3M melanoma, 64.3%; in the assay on MDA-MB-231 breast it was -22.7% (active); in the assay on RXF 393 renal, -46.2% (active); with SF-268 CNS, 54.2%. Moreover, the growth with SF-295 CNS is 17.9%; with SF-539 CNS it was 1.76% (active); in the assay on UACC-257 melanoma it was 78.8%; in the assay on M14 melanoma it was 62.4%.

In the case of `COc1ccc(NC(=O)Nc2nc3ccc([N+](=O)[O-])cc3s2)cc1`, the growth in the assay on DU-145 prostate was 24.8%; in the assay with K-562 leukemia it was 9.59% (active); with MALME-3M melanoma it was -1.52% (active); with MDA-MB-231 breast it was 46.1%; in the assay on RXF 393 renal, -0.305% (active); with SF-268 CNS it was 38.6%. For the same molecule, the growth was 35.6% in the assay with SF-295 CNS, 7.77% (active) in the assay with SF-539 CNS, 16% in the assay on UACC-257 melanoma and 57.6% with M14 melanoma.
